Hits are enriched below; roughly 4.1% of the tested compounds scored in any of these assays.
Shn3 3UTR inh – reduces Shn3 3'UTR luciferase signal in osteoblasts; Clone20 osteoblast Shn3 3'UTR firefly luciferase, 24 h; 0.52% of 360,000 active; inhibition, % at 12.5 µM;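 active = mean inhibition of at least 75% with every replicate also reaching 75%; inconclusive = mean inhibition at least 75% but some replicate below; inactive = mean inhibition below 75%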;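 note: 0% = median of neutral control wells and 100% = pilot-screen positive control compound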
TRPM1 prom inh – inhibitors of MITF-driven TRPM1 promoter in melanoma cells; SK-MEL-5 TRPM1 promoter luciferase, 24 h; inhibition, % at 12.5 µM; 0.83% of 330,000 active;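 active = mean inhibition across replicates of 60% or more, whatever share of single replicates reaches that level; inconclusive = some that reach 60%, reason not given; inactive = mean inhibition across replicates below 60%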
TROY NFkB inh – blocks TROY-dependent signaling in reporter cells; AID 1347056; inhibition, % at 10 µM; 0.98% of 360,000 active; Q293 LMP1-TROYcd NF-kB luciferase reporter, 4 h;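 active = compounds whose plate-normalised and pattern-corrected inhibition of the luciferase reporter signal at the single screening dose is 50% or more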
Peg3 promoter – inhibitors of Peg3 promoter | inhibition, % at 20 µM | HeLa PEG-Prom luciferase reporter, luminescence, overnight | 1.7% of 360,000 active | AID 588405;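 active = inhibition of at least 50% at 20 µM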
TWEAK-Fn14 inh – blocks TWEAK-Fn14 interaction in a reporter cell assay | TWEAK-stimulated Fn14 reporter cells, luciferase luminescence, 8 h | inhibition, % at 10 µM | 2% of 360,000 active; in the data active = inhibition above about 50%
LMP1 NFkB inh – reduces LMP1-driven NF-kappaB luciferase signal | LMP1-induced NF-kappaB luciferase reporter cells, luminescence | inhibition, % at 12.5 µM | 0.69% of 350,000 active | AID 504558; in the data active = inhibition above about 41%; inconclusive = no clear call, values can overlap the other calls;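 note: 0% = neutral control wells and 100% = reference inhibitor control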
* marks the source's active call; other numbers are inactive results; ? = inconclusive; · = not tested or not shown.

SMILES	Shn3 3UTR inh	TRPM1 prom inh	TROY NFkB inh	Peg3 promoter	TWEAK-Fn14 inh	LMP1 NFkB inh
COc1ccc(N(CC(O)CN2CCOCC2)S(=O)(=O)c2ccccc2)cc1 (centres undefined)	5	9	-7	9	1	-1
C1=C(CCNc2ncnc3c2[nH]c2ccccc23)CCCC1	57	6	40	-74	69*	32
c1ccc2c(-c3ccc4nncn4c3)cncc2c1	10	·	40	6	78*	·
CSCC[C@H](NC(=O)N1CCn2c1nc1ccccc12)C(=O)NCc1ccc(C)cc1	19	11	2	5	11	2
COc1ccc(-c2noc(-c3ccc4c(c3)OCO4)n2)cc1	-20	-81	-26	-236	29	-13
Cc1cc(C)n(CC(O)Cn2c3ccccc3c3ccccc32)n1 (centres undefined)	2	-14	12	8	-12	1
O=C(Nc1ccc(Cl)cc1C(=O)NCC1CCCO1)c1ccc(Cl)cc1Cl (centres undefined)	-7	3	10	17	16	-13
CC[C@@]1(c2cccc(C)c2)C(=O)N(C(=O)OC)N1C(=O)OC	-11	46	-6	17	20	5
NC1=C(Cl)C(=O)c2ccccc2C1=O	-2	95*	-22	-62	5	2
Cc1cc(OCC(=O)N(C)C2CCCCC2)cc(C)c1Cl	-19	-55	-38	-126	-35	-10
Cc1ccc(S(=O)(=O)N(C)[C@H]2C[C@H]3c4[nH]c5ccccc5c4CCN3C[C@H]2[C@H](C)O)cc1	0	·	-18	23	-1	·
CCN(CC(=O)Nc1ccc2c(c1)OCCO2)C(=O)c1ccc([N+](=O)[O-])s1	-3	71*	-24	-32	-3	-2
OC(c1ccccc1)C(O)c1ccccc1 (centres undefined)	8	·	-40	9	-8	·
CC1CCCN(C(=O)C2CCN(S(=O)(=O)c3ccc4c(c3)CC(C)N4C(=O)C3CC3)CC2)C1 (centres undefined)	9	15	8	11	0	6
O=C1C(C=NCc2cccnc2)=C(O)c2ccccc21	-55	-14	52*	-205	27	62*
CC(C)(C)c1ccc(C(=O)NNc2ncccc2-n2cccc2)cc1	-13	-15	53*	-8	8	0
Cc1ccc(C)c(NC(=S)NC(NC(=O)N(C)C)C(Cl)(Cl)Cl)c1 (centres undefined)	-1	-7	-1	6	6	-1
COc1cc(C(=O)Oc2ccccc2/C=N/NC(=O)c2ccc(C)c(Cl)c2)cc(OC)c1OC	57	-2	1	-6	-38	57*
CCN1c2ccccc2-c2nc3ccccc3n2C1c1cccs1 (centres undefined)	17	-2	9	30	12	8
NC(=O)C1CCN(c2ccc3c(c2)S(=O)(=O)c2ccccc2C3=O)CC1	-17	-28	63*	-73	49	-4
Cc1c(Cl)cccc1NC(=S)NCCc1ccc(Cl)cc1	13	-9	13	-8	-13	1
C=CC[C@H](CC(=O)NCCO)C(=O)N[C@H](COC(=O)[C@H](CC=C)CC(=O)OC(C)(C)C)c1ccccc1	-5	-8	2	-11	-5	1
COc1ccc(-c2cc(C(=O)O)c(C)o2)cc1OC	2	41	59*	30	98*	7
O=C1C2C3c4ccccc4C(Br)(c4ccccc43)C2C(=O)N1c1ccccc1O (centres undefined)	-8	0	-2	9	-4	-2
Cc1ccc(CN(C)C(=O)c2cccc(S(=O)(=O)N3CCN(c4ccccc4)CC3)c2)cc1	78	22	36	32	29	9
SMILES	Shn3 3UTR inh	TRPM1 prom inh	TROY NFkB inh	Peg3 promoter	TWEAK-Fn14 inh	LMP1 NFkB inh
CCOC(=O)C1CCCN(C(=O)C(C)(C)Oc2ccc(Cl)cc2)C1 (centres undefined)	20	2	19	24	86*	1
Nc1cccnc1S(=O)(=O)c1ccccc1	7	-11	0	-1	-5	-2
COc1ccc(N2C(=O)CC(Sc3nnc(-c4ccccc4)o3)C2=O)cc1 (centres undefined)	61	16	-10	85*	-7	?
Cc1[nH]c2ccccc2c1/C=N/Nc1nc2ccccc2[nH]1	18	-105	57*	-123	95*	-26
CCCCOP(=O)(OCCCC)C1(NS(=O)(=O)c2ccccc2)C=CC(=O)c2ccccc21 (centres undefined)	-2	4	-5	10	34	0
CC1CCc2nc(NC(=O)CSc3nc4ccccc4o3)sc2C1 (centres undefined)	37	-1	86*	-17	93*	5
CC(C)(C)n1nnnc1C(c1ccc(C(F)(F)F)cc1)N(Cc1ccccc1)Cc1ccco1 (centres undefined)	88*	4	13	11	3	-8
Cc1ccc(C(=O)O)c(C(=O)Nc2nc3ccccc3s2)c1	14	9	-7	-1	4	2
CCc1ccc(-c2cc(C(F)(F)F)n3nc(C(=O)Nc4cnn(Cc5ccc(C)cc5)c4)cc3n2)s1	91*	54	18	43	-59	-15
O=C(Nc1ccccc1Cl)c1ccc2nc(N3CCOCC3)sc2c1	-36	·	-55	-157	-7	-1
Cc1cc(NC(=O)COC(=O)C2CCN(S(=O)(=O)c3ccc(Cl)cc3)CC2)no1	26	-7	-3	8	-14	11
Cc1ccc(NC(=O)c2ccc(CN3CCN(C)CC3)cc2)cc1Nc1nccc(-c2cccnc2)n1	-32	-19	-12	-23	-8	77*
CC(C)c1ccc(C2c3[nH]c4ccccc4c3C[C@H]3C(=O)N(c4ccccc4C(=O)N4CCC[C@@H]4C(=O)O)C(=O)N23)cc1 (some centres undefined)	9	13	66*	-8	34	4
CN(CC1CCCO1)S(=O)(=O)c1ccc(C(=O)Nc2nc(-c3ccccn3)cs2)cc1 (centres undefined)	90*	56	30	54*	23	27
CN(C)CCCN(C(=O)c1cc(Cl)sc1Cl)c1nc2cc3c(cc2s1)OCO3	-15	11	-117	-37	-43	-13
CCOC(=O)[C@@H]1[C@H]2COc3cc(OC)ccc3[C@H]2N2C(=O)N(c3ccc(C(F)(F)F)cc3)C(=O)[C@]12C	-3	-3	39	17	74*	1
CN(C)Cc1c(C(=O)N/N=C/c2ccc(OCc3ccc(F)cc3)cc2)nnn1-c1nonc1N	4	-23	-33	-37	27	-12
COc1cccc(/C=N/Nc2snc(SC)c2C#N)c1O	-9	-8	42	-172	75*	-6
Cc1cc(=O)oc2cc(OCC(=O)Nc3ccc(CN4CCOCC4)cc3)c(Cl)cc12	-22	-7	-8	-38	-33	-12
CC(C(=O)Nc1ccccc1Br)c1ccc([N+](=O)[O-])cc1 (centres undefined)	-6	0	-10	0	-7	10
COC(=O)C1CCN(C(=O)Cc2c(OC)ccc3cc(Br)ccc23)CC1	11	-1	2	-3	-18	2
Cc1cccc(C(=O)OCC(=O)N2CCCC2=O)c1[N+](=O)[O-]	-3	-4	4	-2	0	3

High-throughput results from PubChem BioAssay.
